Assay [1] concerns the target Thyrotropin-releasing hormone receptor (Homo sapiens) (UniProt P34981). Kind of assay: qHTS assay to identify small molecule agonists of the thyrotropin-releasing hormone receptor (TRHR) signaling pathway (AID 1346891; calls by dose curve;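 note: HEK293 cells expressing TRHR with calcium dye readout; series mostly up to about 58 µM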). In outline:
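Overnight-plated (18 h, 37 °C, 5% CO2) TRHR-Hek293 cells; 2 h calcium dye at 37 °C; compound in DMSO; 3-min kinetic fluorescence read.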

Assay [2] in a line: Human pregnane X receptor (PXR) small molecule agonists, qHTS cell viability counter screen (AID 1346977). Note: nearly all actives have a fitted effect of over 50% in size. Note: potency is the fitted concentration of half-maximal effect. In outline: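 After a 5hr pre-incubation, PXR-Luc HepG2 cells received compounds plus positive control in DMSO and were kept 24hr at 37C. Cell viability was quantified by fluorescence from CellTiter-Fluor added for the final hour.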
Assay [3] in a line: Caspase-3/7 induction in HepG2 cells by small molecules, qHTS assay (AID 1346978). Note: nearly all actives have a fitted effect of over 15% in size. In outline:
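Wild-type HepG2 cells, 2,000/well, settled 5 hr at 37 C and 5% CO2, then compound-treated for 17 hr; caspase-3/7 activity read by luminescent Caspase-Glo 3/7 after 30 min at room temperature.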
(In qHTS, concentration-response curves come from the screen itself.)

Assay [4] can be described thus: Caspase-3/7 induction in CHO-K1 cells by small molecules, qHTS cell viability counter screen (AID 1346979). Note: nearly all actives have a fitted effect of over 35% in size. Note: potency is the fitted concentration of half-maximal effect. In outline: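 Multiplexed with Caspase-Glo 3/7 in CHO-K1 cells, this counter screen added CellTiter-Fluor after 16hr of compound exposure and recorded fluorescence 1hr later.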
Assay [5] is described as follows: Caspase-3/7 induction in CHO-K1 cells by small molecules, qHTS assay (AID 1346980). Note: nearly all actives have a fitted effect of over 15% in size. Note: potency is the fitted concentration of half-maximal effect. In outline:
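Wild-type CHO-K1 cells exposed to compounds for 17hr at 37 C, 5% CO2. Caspase-3/7 activity then measured by Caspase-Glo 3/7 luminescence after 30min at room temperature.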

A short description of assay [6]: Caspase-3/7 induction in HepG2 cells by small molecules, qHTS cell viability counter screen (AID 1346981). Note: nearly all actives have a fitted effect of over 30% in size. Note: potency is the fitted concentration of half-maximal effect. In outline:
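Treatment of HepG2 cells with DMSO-delivered compounds ran 16 hr at 37 C following a 5-hr pre-incubation of 2,000 cells/well. CellTiter-Fluor fluorescence, read after 1 hr, served as the viability measure in a qHTS format.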

For assay [7], the target named is Nuclear receptor subfamily 1 group I member 2 (Homo sapiens) (UniProt O75469). As to the kind of experiment: Human pregnane X receptor (PXR) small molecule agonists, qHTS assay (AID 1346982). Note: nearly all actives have a fitted effect of over 35% in size. Note: potency is the fitted concentration of half-maximal effect. In outline: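 Stable HepG2 line reporting PXR-mediated CYP3A4 expression via luciferase. Treatment: 24 hr with compounds in DMSO at 37 C. Detection: ONE-Glo luminescence.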

Assay [8] concerns the target Acetylcholinesterase (Homo sapiens) (UniProt P22303). Kind of assay: Acetylcholinesterase (AChE) small molecule antagonists: colormetric cell-based qHTS assay (AID 1347395; calls by dose curve; note: nearly all actives have a fitted effect of over 30% in size; note: potency is the fitted concentration of half-maximal effect). In outline:
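In this cell-based qHTS, attached SH-SY5Y cells were treated with test chemicals for 30 min, after which acetylthiocholine hydrolysis was followed by DTNB colour development over 90 min at 37 C.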

Assay [9] has the same target. Kind of assay: Acetylcholinesterase (AChE) small molecule antagonists: enzyme-based qHTS assay (AID 1347397; calls by dose curve; note: nearly all actives have a fitted effect of over 55% in size; note: potency is the fitted concentration of half-maximal effect). The settings on record: Potency: AChE enzyme activity inhibition. In outline:
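Colorimetric DTNB read-out of thiocholine released from acetylthiocholine by recombinant human AChE (50 mU/mL as dispensed). Compounds were preincubated 30 min at RT before substrate/DTNB addition, with a 10 min RT reaction.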

The target is the same in assay [10]. As to the kind of experiment: Acetylcholinesterase (AChE) small molecule antagonists: fluorescence cell-based qHTS assay (AID 1347398; calls by dose curve; note: nearly all actives have a fitted effect of over 50% in size; note: potency is the fitted concentration of half-maximal effect). The settings on record: Potency: AChE activity. In outline: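 SH-SY5Y, 2,000 cells/well, attached overnight; cmpd 30 min 37 C; acetylthiocholine/Thiolite Green cocktail 40 min RT; fluorescence Ex/Em 490/520 nm.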
The target is the same in assay [11]. Kind of assay: Acetylcholinesterase (AChE) small molecule antagonists: enzyme-based qHTS assay with human liver microsomes (AID 1347399; calls by dose curve; note: nearly all actives have a fitted effect of over 60% in size; note: potency is the fitted concentration of half-maximal effect). Conditions: Potency: qHTS inhibition. In outline:
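Recombinant human AChE (50 mU/mL in the enzyme mix) and human liver microsomes (0.25 mg/mL final) were preincubated with compound and NADPH (0.25 mg/mL final) for 30 min at 37 C. Acetylthiocholine/DTNB was then added; thiocholine was read colorimetrically after 10 min at room temperature.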

For assay [12], the target named is Cytochrome P450 2C19 (Homo sapiens) (UniProt P33261). Kind of assay: Cytochrome P450 Family 2 Subfamily C Member 19 (CYP2C19) small molecule antagonists: luciferase reporter qHTS assay (AID 1671197). Note: nearly all actives have a fitted effect of over 65% in size. Note: potency is the fitted concentration of half-maximal effect. In outline:
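First, compounds are pinned into enzyme-substrate mix and held 10 min at room temperature. Second, NADPH regeneration solution is added and plates incubate 1 h at 37C. Third, detection reagent is added and luminescence read after 20 min.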
A general note: In a reporter assay the amount or activity of a reporter protein is the signal.

Assay [13] has as its target Cytochrome P450 2C9 (Homo sapiens) (UniProt P11712). As to the kind of experiment: Cytochrome P450 Family 2 Subfamily C Member 9 (CYP2C9) small molecule antagonists: luciferase reporter qHTS assay (AID 1671198). Note: nearly all actives have a fitted effect of over 50% in size. Note: potency is the fitted concentration of half-maximal effect. In outline:
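P450-Glo proluciferin substrate with CYP2C9 enzyme; 10 min RT preincubation, then NADPH regeneration 1 h at 37C; luciferin detection reagent 20 min RT, luminescence in relative luminescence units.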

Assay [14] addresses Cytochrome P450 1A2 (Homo sapiens) (UniProt P05177). Kind of assay: Cytochrome P450 Family 1 Subfamily A Member 2 (CYP1A2) small molecule antagonists: luciferase reporter qHTS assay (AID 1671199). Note: nearly all actives have a fitted effect of over 50% in size. Note: potency is the fitted concentration of half-maximal effect. In outline:
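Read-out is luminescence from luciferin detection reagent (20 min) proportional to CYP1A2 activity; compounds in DMSO preincubated 10 min with enzyme and proluciferin substrate, then NADPH regeneration solution, 1 h, room temperature.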

In assay [15] the target is Voltage-gated inwardly rectifying potassium channel KCNH2 (Homo sapiens) (UniProt Q12809). As to the kind of experiment: Human Ether-a-go-go-Related Gene (hERG) channel small molecule antagonists: fluorescence cell-based qHTS assay (AID 1671200). In outline: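 Cell line hERG-U2OS; dye FluxOR II, 1 h RT dark; Tl+ stimulus; ex 480/em 540 nm, read each second for 2 min.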
(Block of hERG is tested as a sign of cardiac risk.)

Assay [16] deals with Cytochrome P450 3A4 (Homo sapiens) (UniProt P08684). As to the kind of experiment: Cytochrome P450 Family 3 Subfamily A Member 4 (CYP3A4) small molecule antagonists: luciferase reporter qHTS assay (AID 1671201). In outline: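 Room-temperature assay throughout: 10 min compound–enzyme/substrate preincubation, 1 h reaction after NADPH regeneration solution, 20 min detection. Luciferin formed from proluciferin substrate is quantified by luminescence.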

Assay [17] addresses Cytochrome P450 2D6 (Homo sapiens) (UniProt P10635). As to the kind of experiment: Cytochrome P450 Family 2 Subfamily D Member 6 (CYP2D6) small molecule antagonists: luciferase reporter qHTS assay (AID 1671196). In outline: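 Chemicals tested for interference with CYP2D6 activity; proluciferin substrate, NADPH regeneration, 1 h at room temperature, luminescent detection.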
In assay [18] the target is Nuclear receptor subfamily 1 group I member 2 (Rattus norvegicus) (UniProt Q9R1A7). Kind of assay: Rat pregnane X receptor (rPXR) activation by small molecules, qHTS assay (AID 1346983). Note: nearly all actives have a fitted effect of over 20% in size. The settings on record: rPXR luciferase reporter cells, One-Glo luminescence, 24 h; max activation: stronger effect = higher value. In outline: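 Cell-based rPXR activation assay: rPXR cells, 2,000 per well, rested 5hr at 37 C, then exposed to compounds in DMSO for 24 hr at 37 C. Luciferase activity read by One-Glo luminescence after 30 min at room temperature.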

Assay [19] concerns the target Nuclear receptor subfamily 1 group I member 2 (Homo sapiens) (UniProt O75469). As to the kind of experiment: CYP3A4 induction through human pregnane X receptor (PXR) by small molecules, qHTS assay (AID 1346984). Note: nearly all actives have a fitted effect of over 40% in size. In outline:
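After 24 h at 37C with compound, DPX-2 cells (HepG2, co-transfected PXR response element and CYP3A4 promoter-luciferase) got 3uM final P450-Glo Luciferin-IPA for 3 h; One-Glo luminescence followed.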

Assay [20] has the same target. Kind of assay: Human pregnane X receptor (PXR) activation by small molecules, qHTS assay (AID 1346985). Note: nearly all actives have a fitted effect of over 40% in size. In outline: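 DPX-2 cells (HepG2 co-transfected with a PXR response element and a CYP3A4-promoter luciferase construct) were seeded at 2,000 per well, rested 5 hr at 37C, then exposed to DMSO-dissolved compounds for 24 hr. Activation was read as luciferase luminescence.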

“And” between values parts separate entries of the source, which are not always exact repeats. Identical values can stand only once. Values without a mark were called inactive. Results filed as inconclusive are left out. The source made the active and inactive calls. Unless noted, calls come from the whole dose curve; as a rule, active = well fitted curve in the direction sought with a large enough effect in the repeat runs; inconclusive = weak or mixed curves; inactive = no such curve, though single readings can be large; an effect the other way counts as inactive or inconclusive.
% is set by controls: 0 for no effect and ±100 for the full control effect.

Cytochrome P450 2C9 (Homo sapiens), sequence (P11712 whole entry, looked up): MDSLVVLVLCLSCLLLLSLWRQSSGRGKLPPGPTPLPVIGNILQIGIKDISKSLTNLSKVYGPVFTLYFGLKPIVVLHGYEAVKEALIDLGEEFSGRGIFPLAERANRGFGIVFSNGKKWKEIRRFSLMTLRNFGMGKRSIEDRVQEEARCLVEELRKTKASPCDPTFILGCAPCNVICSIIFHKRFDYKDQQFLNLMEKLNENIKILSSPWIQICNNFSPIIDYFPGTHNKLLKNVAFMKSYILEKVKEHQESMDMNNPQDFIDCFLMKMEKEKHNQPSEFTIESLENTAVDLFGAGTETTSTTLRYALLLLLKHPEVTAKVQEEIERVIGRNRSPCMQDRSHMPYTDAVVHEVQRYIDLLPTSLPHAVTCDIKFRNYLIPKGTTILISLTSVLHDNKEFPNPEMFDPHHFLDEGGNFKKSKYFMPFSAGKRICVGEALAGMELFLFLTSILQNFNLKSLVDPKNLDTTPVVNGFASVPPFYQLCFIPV
Cytochrome P450 2C19 (Homo sapiens), sequence (P33261 whole entry, looked up): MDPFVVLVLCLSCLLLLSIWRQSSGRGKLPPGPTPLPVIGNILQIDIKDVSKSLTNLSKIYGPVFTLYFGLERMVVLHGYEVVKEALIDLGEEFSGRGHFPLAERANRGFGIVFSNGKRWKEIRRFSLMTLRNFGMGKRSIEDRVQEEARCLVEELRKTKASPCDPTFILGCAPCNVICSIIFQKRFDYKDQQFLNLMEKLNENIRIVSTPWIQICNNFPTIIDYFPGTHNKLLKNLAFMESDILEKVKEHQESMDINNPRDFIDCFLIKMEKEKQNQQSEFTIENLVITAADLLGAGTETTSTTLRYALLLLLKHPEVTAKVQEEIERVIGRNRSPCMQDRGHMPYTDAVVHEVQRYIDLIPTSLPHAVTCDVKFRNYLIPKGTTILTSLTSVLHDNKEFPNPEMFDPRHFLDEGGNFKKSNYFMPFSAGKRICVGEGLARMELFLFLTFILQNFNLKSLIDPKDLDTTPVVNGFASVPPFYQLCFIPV
Cytochrome P450 3A4 (Homo sapiens), sequence (P08684 whole entry, looked up): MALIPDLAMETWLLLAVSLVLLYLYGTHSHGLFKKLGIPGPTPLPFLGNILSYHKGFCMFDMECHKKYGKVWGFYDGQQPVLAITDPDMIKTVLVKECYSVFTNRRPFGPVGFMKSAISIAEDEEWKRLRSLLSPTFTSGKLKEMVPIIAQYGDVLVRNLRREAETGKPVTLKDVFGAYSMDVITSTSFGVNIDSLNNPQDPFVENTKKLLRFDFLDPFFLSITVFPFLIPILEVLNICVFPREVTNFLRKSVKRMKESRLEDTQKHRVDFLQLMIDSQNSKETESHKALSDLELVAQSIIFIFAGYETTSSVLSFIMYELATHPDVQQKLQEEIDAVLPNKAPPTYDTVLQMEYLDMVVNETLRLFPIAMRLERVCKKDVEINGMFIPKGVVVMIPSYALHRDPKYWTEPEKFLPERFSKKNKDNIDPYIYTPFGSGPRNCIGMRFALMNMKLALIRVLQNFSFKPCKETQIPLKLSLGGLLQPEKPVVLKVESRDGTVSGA
Acetylcholinesterase (Homo sapiens), sequence (P22303 whole entry, looked up): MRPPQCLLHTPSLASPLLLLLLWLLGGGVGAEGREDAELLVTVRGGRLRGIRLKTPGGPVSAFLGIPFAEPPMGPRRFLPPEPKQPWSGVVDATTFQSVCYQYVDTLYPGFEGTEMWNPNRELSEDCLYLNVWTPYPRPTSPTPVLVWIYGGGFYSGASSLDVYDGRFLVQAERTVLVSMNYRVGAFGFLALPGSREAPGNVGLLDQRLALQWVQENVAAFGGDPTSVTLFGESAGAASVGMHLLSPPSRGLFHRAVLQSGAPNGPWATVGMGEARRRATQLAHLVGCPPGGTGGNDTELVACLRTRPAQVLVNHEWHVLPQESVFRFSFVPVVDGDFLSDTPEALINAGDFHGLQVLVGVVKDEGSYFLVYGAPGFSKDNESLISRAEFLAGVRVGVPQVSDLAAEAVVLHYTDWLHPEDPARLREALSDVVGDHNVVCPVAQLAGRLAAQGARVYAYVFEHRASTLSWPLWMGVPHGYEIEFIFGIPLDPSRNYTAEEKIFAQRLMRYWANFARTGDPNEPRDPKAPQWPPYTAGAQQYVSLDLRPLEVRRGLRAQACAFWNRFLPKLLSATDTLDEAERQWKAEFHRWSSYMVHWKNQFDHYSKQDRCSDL
Nuclear receptor subfamily 1 group I member 2 (Homo sapiens), sequence (O75469 whole entry, looked up): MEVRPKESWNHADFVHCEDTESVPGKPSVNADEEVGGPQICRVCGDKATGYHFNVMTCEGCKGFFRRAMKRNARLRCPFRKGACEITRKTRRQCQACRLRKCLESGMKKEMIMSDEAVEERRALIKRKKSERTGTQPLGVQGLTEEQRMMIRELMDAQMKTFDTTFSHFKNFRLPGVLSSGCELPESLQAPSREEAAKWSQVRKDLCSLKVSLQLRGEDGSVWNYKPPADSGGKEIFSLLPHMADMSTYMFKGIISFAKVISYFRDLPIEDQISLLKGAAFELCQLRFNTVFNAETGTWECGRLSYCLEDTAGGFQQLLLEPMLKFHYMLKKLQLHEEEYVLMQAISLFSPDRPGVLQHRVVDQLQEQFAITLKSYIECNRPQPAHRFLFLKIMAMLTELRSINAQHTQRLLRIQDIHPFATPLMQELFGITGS
Cytochrome P450 1A2 (Homo sapiens), sequence (P05177 whole entry, looked up): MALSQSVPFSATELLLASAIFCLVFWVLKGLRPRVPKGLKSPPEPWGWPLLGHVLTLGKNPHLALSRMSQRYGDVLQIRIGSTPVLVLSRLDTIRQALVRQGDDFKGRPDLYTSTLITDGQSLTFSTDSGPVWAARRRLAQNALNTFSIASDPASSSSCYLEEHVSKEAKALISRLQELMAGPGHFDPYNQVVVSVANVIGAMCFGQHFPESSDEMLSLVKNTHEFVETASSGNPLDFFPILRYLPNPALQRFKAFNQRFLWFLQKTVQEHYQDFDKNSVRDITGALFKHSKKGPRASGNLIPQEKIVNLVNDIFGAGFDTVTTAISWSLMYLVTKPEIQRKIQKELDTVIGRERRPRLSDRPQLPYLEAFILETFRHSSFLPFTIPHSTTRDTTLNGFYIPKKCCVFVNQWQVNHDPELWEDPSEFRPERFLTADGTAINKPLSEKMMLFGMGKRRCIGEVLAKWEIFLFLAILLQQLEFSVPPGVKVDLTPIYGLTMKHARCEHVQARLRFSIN
Thyrotropin-releasing hormone receptor (Homo sapiens), sequence (P34981 whole entry, looked up): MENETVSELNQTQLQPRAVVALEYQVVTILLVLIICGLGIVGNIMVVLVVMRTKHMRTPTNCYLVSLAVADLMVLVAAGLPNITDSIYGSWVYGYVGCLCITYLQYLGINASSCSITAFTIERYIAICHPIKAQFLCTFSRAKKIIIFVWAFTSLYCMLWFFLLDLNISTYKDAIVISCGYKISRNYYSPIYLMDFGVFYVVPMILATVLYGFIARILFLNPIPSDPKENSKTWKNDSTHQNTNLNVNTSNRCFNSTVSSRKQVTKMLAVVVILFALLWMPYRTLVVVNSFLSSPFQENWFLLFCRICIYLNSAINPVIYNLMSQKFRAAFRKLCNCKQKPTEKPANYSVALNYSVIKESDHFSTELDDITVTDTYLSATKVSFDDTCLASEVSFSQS
Voltage-gated inwardly rectifying potassium channel KCNH2 (Homo sapiens), sequence (Q12809 whole entry, looked up): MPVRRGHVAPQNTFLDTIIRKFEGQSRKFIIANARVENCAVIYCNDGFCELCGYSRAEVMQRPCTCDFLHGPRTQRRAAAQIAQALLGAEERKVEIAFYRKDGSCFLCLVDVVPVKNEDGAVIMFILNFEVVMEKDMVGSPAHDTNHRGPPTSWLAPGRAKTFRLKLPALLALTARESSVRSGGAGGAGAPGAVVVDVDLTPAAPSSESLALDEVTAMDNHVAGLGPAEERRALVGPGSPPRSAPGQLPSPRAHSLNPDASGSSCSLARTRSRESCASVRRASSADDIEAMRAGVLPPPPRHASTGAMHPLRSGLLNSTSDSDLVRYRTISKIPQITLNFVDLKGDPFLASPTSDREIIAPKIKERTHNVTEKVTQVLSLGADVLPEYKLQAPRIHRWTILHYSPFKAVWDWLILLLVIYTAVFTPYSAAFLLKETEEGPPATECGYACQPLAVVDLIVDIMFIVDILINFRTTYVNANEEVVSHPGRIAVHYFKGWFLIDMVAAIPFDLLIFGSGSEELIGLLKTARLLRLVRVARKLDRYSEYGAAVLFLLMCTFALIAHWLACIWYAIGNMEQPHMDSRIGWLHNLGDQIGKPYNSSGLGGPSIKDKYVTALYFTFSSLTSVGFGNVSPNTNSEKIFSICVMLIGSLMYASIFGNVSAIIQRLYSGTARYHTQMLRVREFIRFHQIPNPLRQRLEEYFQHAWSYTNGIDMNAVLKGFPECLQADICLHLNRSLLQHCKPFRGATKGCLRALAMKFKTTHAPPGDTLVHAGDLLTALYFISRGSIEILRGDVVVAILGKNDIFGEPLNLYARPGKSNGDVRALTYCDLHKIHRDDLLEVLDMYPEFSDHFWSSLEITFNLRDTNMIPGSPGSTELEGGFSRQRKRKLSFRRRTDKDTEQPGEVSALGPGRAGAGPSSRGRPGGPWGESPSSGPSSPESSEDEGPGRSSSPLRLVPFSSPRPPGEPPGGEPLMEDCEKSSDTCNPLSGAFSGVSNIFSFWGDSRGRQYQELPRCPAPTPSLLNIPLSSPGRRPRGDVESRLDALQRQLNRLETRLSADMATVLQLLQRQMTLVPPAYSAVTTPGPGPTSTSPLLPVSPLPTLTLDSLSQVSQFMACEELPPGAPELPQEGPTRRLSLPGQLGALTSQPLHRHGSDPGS

For `CCC(Br)(CC)C(=O)NC(N)=O`, the Potency result in assay [1], in [2], in assay [3], in [4], in assay [5] and in [6] was “inactive” throughout. Moreover, the Potency result in assay [7], in [8], in [9], in [10], in assay [11] and in [12] was “inactive” each time. Moreover, the Potency entry in assay [13], in assay [14], in [15] and in assay [16] was “inactive” each time.
`CC(=O)CCC(C)=O`: the Potency result in assay [1], in assay [2], in assay [3], in assay [4], in [5] and in assay [6] was “inactive” in each case. Moreover, the Potency entry in assay [7], in assay [8], in [9], in assay [10], in [11] and in assay [17] was “inactive” in each case. The Potency entry in assay [12], in assay [13], in [14], in assay [15] and in assay [16] was “inactive” in each case.
Consider `CCOP(=O)(OCC)SCCSCC`, for which the Potency result in [1], in assay [2], in assay [3], in assay [4], in [5] and in assay [6] was “inactive” each time. For the same compound, the Potency result in assay [13], in assay [15] and in assay [16] was “inactive” each time. The Potency in assay [7] was 58.3 µM (active); in [8] it was 3.4 µM (active) and 7.96 µM (active); in assay [9], 7.61 µM (active) and 20 µM (active); in assay [10], 3.03 µM (active) and 10 µM (active); in assay [11], 17 µM (active) and 35.6 µM (active); in assay [12] it was 21.4 µM (active) and 35.6 µM (active). In assay [14], the Potency was 34 µM (active).
As to `BrCCCCBr`, the Potency result in [1], in [2], in [3], in assay [4], in assay [5] and in assay [6] was “inactive” each time. In addition, the Potency result in [7], in [8], in assay [9], in [10], in assay [11] and in assay [17] was “inactive” each time. Also, the Potency result in assay [12], in assay [13], in [15] and in [16] was “inactive” in each case.
For the compound `N#C/C(N)=C(/N)C#N`, the Potency entry in assay [1], in assay [2], in [3], in assay [4], in [5] and in [6] was “inactive” each time. Further, the Potency entry in [7], in [8], in [9], in [10], in assay [11] and in [17] was “inactive” throughout. For the same compound, the Potency result in assay [15] was “inactive”. The Potency in [12] was 30.8 µM (active); in assay [14], 21.8 µM (active).
On to `IC(I)=C(I)I`, for which the Potency result in assay [1], in assay [3], in assay [8], in assay [9], in assay [10] and in assay [11] was “inactive” throughout. In addition, the Potency result in assay [17], in assay [15] and in assay [16] was “inactive” each time. Besides, the Potency in assay [2] was 17.2 µM (active); in [4], 4.86 µM (active); in assay [5], 4.86 µM (active); in assay [6], 68.6 µM (active); in [7], 4.86 µM (active); in assay [12] it was 7.1 µM (active). For the same compound, the results for the Potency in assay [13] and in assay [14] were 3.56 µM (active) and 10 µM (active), respectively.
As for `Cn1sc(Cl)cc1=O`, the Potency result in assay [1], in assay [2], in assay [3], in assay [4], in [5] and in [6] was “inactive” throughout. In addition, the Potency entry in assay [7], in [19], in [20], in assay [8], in assay [9] and in assay [10] was “inactive” each time. The Potency entry in [11], in [17], in assay [12], in assay [15] and in assay [16] was “inactive” throughout. In addition, the max activation in [18] was -5.85%. Also, the Potency in [13] was 71 µM (active).

(Values after PubChem BioAssay (Tox21).)
